Hit rate of the full screen: of about 300,000 compounds, about 22,000 (7.3%) were called active. About 2% were inconclusive and are not listed. Cut-off read from the data, not from the text of the source: active = activity score below about -60%; inconclusive = mostly about -28% to -61%; inactive = positive scores. This excerpt belongs to a sample that is enriched for actives.
Assay: Activators via SNCA 5'UTR binding, MLPCN (AID 1814)
Settings: alpha-synuclein 5'UTR reporter, activators screen; active compounds read low; tested at 7.5 µM

Activity score, inactive:
COC(=O)Nc1nc2ccc(Sc3ccccc3)cc2[nH]1 59.2%
O=C(CN1C(=O)C2C3C=CC(C3)C2C1=O)Nc1nc(-c2ccccn2)cs1 (stereo unspecified) 82.4%

Activity score, active:
N#Cc1ccc(C2N=C(c3ccccc3)NO2)cc1 (stereo unspecified) -107%
Cc1nc2ccccc2cc1OCc1ccc(F)cc1 -71.1%
CCCc1ccc(OCCNC(=O)c2ccco2)cc1 -90.6%
O=[N+]([O-])c1cccc(Nc2c3ccccc3nc3ccccc23)c1 -124%
S=C(NCCC1=CCCCC1)Nc1ccccc1 -122%
CSc1ccc(/C=N/NC(=O)c2cccc(Cl)c2)cc1 -142%
Cc1cc(Br)ccc1NC(=S)NC1CCCC1 -66.7%
CC1CCCCC1NC(=O)/C(C#N)=C/C=C/c1ccccc1[N+](=O)[O-] (stereo unspecified) -239%
Cc1ccc(NN=C2C(=O)OC(C)(C)OC2=O)c(C)c1 -140%
O=C(Nc1ccc([N+](=O)[O-])cc1)OCCc1ccccn1 -144%
COc1ccc(-c2noc(-c3ccc(C)cc3)n2)cc1 -153%
S=C(Nc1cccc(Cl)c1)Nc1ccc2cn[nH]c2c1 -89.3%
Cn1cc([N+](=O)[O-])c(C(=O)Nc2ccc3c(c2)OCCO3)n1 -65.9%
COc1cc2ccccc2cc1C(=O)Nc1ccncc1 -70.2%
CCCOC1CCCN(C(=O)c2cc(COc3cncc(Cl)c3)on2)C1 (stereo unspecified) -219%
O=C1Nc2ccccc2C12Nc1ccccc1S2 (stereo unspecified) -83.2%
COC(=O)c1ccc(Nc2ncnc3sccc23)cc1 -125%
CCCCCCOC(=O)NCC(O)c1ccccc1 (stereo unspecified) -126%
CSc1nccc(NC(=O)c2ccc(C(C)(C)C)cc2)n1 -147%
Cc1ccc(C(=O)Cc2nnc(C)s2)cc1 -98.4%
Oc1ccc(CNc2ccccc2O)cc1 -62.2%
Cc1cccc(Nc2nc(-c3ccccc3)cs2)n1 -106%
CCCCC(=O)Nc1ccc2c(c1)OCCO2 -102%
CC(=O)c1ccc(NC(=S)NC(=O)CC(C)C)cc1 -98.8%
CC(C)[C@@H]1COC(c2cccc(C3=N[C@H](C(C)C)CO3)c2)=N1 -152%
CC1CCCC(NC(=O)c2cccc(N3CCCC3=O)c2)C1C (stereo unspecified) -74.5%
COc1ccccc1Nc1ncc(C(C)=O)c(C)n1 -80.4%
O=C(NNC(=O)c1ccc(Cl)cc1Cl)c1cccs1 -115%
CCn1c(=O)c2cc(C(=O)Nc3cccc(C(C)=O)c3)sc2c2ccccc21 -66.3%
